Results: PubChem BioAssay AID2014 (Sanford-Burnham Center for Chemical Genomics, 2009)
The whole screen tested about 290,000 compounds, of which about 3,000 (1%) were called active. No rule for the calls is given here. This excerpt belongs to a sample that is enriched for actives.

Biological target: Polyadenylate-binding protein 1 (Homo sapiens) (UniProt P11940)
Test: PABP poly(A) RNA binding inhibitors, primary screen, biochemical, fluorescence polarization, uHTS (AID 2014);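 also: calls also rest on retests at 20 µM and on dose response follow-up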
Details: stronger effect = higher value

Chain of Polyadenylate-binding protein 1 (Homo sapiens) (P11940 whole entry, looked up): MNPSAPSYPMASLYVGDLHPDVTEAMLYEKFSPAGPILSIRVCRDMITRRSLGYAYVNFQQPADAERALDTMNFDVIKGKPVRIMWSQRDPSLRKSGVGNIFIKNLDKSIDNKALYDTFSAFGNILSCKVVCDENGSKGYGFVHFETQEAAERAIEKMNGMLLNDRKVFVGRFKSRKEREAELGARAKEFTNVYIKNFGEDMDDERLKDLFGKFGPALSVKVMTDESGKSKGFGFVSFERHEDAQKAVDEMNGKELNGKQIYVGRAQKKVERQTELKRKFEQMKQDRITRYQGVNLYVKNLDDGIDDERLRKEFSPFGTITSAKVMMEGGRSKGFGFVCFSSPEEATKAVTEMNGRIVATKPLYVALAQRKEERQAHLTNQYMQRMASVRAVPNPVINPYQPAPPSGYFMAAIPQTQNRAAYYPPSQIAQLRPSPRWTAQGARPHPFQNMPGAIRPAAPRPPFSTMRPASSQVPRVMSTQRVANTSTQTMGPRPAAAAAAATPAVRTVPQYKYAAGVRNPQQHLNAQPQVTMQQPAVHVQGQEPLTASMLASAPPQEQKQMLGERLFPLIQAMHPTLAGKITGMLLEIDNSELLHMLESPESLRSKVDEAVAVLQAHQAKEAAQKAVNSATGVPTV

Structure (SMILES) | inhibition (at 35 µM) | inhibition (confirmation repeats, at 20 µM) [%]
CCOC(OCC)c1ccc(/C=C\c2nccc(N)n2)cc1 | -16.6% (inactive) | –
Cc1ccc(Cn2c(C)nc3c(c2=O)c2nc4ccccc4nc2n3Cc2ccco2)cc1 | 17.9% (inactive) | –
CCOc1cc(CN2CCCC(CO)(Cc3ccc(F)cc3F)C2)ccc1OC (configuration not stated) | 4.9% (inactive) | –
COc1cccc(N(C(=O)CNC(=O)c2ccco2)C(C(=O)NC2CCCCC2)c2cccnc2)c1 (configuration not stated) | 10.1% (inactive) | –
CC1CN(C(=S)Nc2ccc(S(N)(=O)=O)cc2)CC(C)O1 (configuration not stated) | -12.5% (inactive) | –
CCCc1nc(-c2cc3cc(C)ccc3[nH]c2=O)no1 | 61.5% (active) | 60
C=CCn1c(SCc2csc(C)n2)nc2scc(-c3ccc(C)o3)c2c1=O | 6.5% (inactive) | –
O=C(CCCN1C(=O)/C(=C\c2ccco2)SC1=S)Nc1cccc2ccccc12 | 4.3% (inactive) | -3.6
COc1ccc(NS(=O)(=O)c2ccc(F)cc2F)cn1 | 70.3% (active) | –
COc1ccc(N2CCN(C(=S)Nc3ccc(S(N)(=O)=O)cc3)CC2)cc1 | -0.4% (inactive) | –
CCCCC(=O)Nc1ccc2c(c1)OCCO2 | -6.8% (inactive) | –
Cc1ccc(C)c(SCc2nc3sc(C(=O)O)c(C)c3c(=O)[nH]2)c1 | -4% (inactive) | –
O=C1CC(c2ccccc2)C(=O)N1c1cccc(O)c1 (configuration not stated) | -5.5% (inactive) | –
O=S(=O)(c1ccc(F)cc1)N1CC=C(c2ccccc2)CC1 | 4.6% (inactive) | –
C/C=C(/C)C(=O)OC1Cc2c(ccc3ccc(=O)oc23)OC1(C)C (configuration not stated) | 5.5% (inactive) | –
CN1C(=O)/C(=C/c2ccco2)SC1=Nc1cccc(C(=O)O)c1 | -1.6% (active) | 78.4
COc1cccc(NC(=O)N2CCC(NC(=O)C(Cc3cccc(C)c3)NC(C)=O)CC2)c1 (configuration not stated) | 2.7% (inactive) | –
O=C(CCN1C(=O)[C@H]2CC=CC[C@H]2C1=O)NCc1nc(-c2ccccc2)no1 | 15.4% (inactive) | –
Cc1ccc(S(=O)(=O)N2CCC(Oc3ccc(-n4cnnn4)cc3)CC2)cc1 | 6.3% (inactive) | –
CC1=C(C(=O)Nc2ccccc2)C(c2ccco2)C(C#N)=C(SCC(N)=O)N1 (configuration not stated) | 7.1% (inactive) | –
CN=C1S/C(=C\c2c(OC)cc(OC)cc2OC)C(=O)N1C | 8.5% (inactive) | –
CCn1nnnc1SCC(=O)Nc1ccc(N(C)C)cc1 | 1.4% (inactive) | –
CN=C1S/C(=C\c2ccc(Sc3ccc(Cl)cc3)o2)C(=O)N1C | -5.7% (inactive) | –

Structure (SMILES) | inhibition (at 35 µM) | inhibition (confirmation repeats, at 20 µM) [%]
COc1cc([C@H](Cc2ccccc2)NC(C)=O)oc(=O)c1 | 76.2% (active) | –
COc1ccc(C(=O)N(C)CC(O)c2ccccc2)cc1OC1CCN(C(C)=O)CC1 (configuration not stated) | -3.1% (inactive) | –
CCc1ccc(CNC(=O)C2CCN(c3nnc(C)c4c(C)n(-c5ccc(C)cc5)nc34)CC2)cc1 | -22.4% (inactive) | –
Cc1cc(O)c(C(=O)/C=C/c2c(F)c(F)c(F)c(F)c2F)c(=O)o1 | -2.1% (inactive) | –
Cc1ccc(CNC(=O)CCN2C(=O)[C@@H]3Cc4ccccc4CN3C2=O)cc1 | 10.4% (inactive) | –
CCN1CCN(CCNC(=O)c2ccc3c(c2)NC(=O)/C(=C\c2ccc(OC)c(OC)c2)S3)CC1 | 6.5% (inactive) | –
Cc1ccc(CNC(=O)Cc2cn(C)c3ccccc23)cc1 | 6.1% (inactive) | –
CS(=O)(=O)NCc1ccc(C(=O)NCc2ccccc2)cc1 | 48.1% (inactive) | –
Cc1cc(C)cc(NC(=O)CCN2C(=O)c3ccccc3C2=O)c1 | 0.7% (inactive) | –
O=C(CN(c1ccc2c(c1)OCCO2)S(=O)(=O)c1ccccc1)Nc1ccc2c(c1)OCO2 | -3.5% (inactive) | –
Cc1ccc(C(=O)Nc2nnc(-c3cccs3)s2)cc1C | 4.7% (inactive) | –
O=C1CCCC(O)=C1N=Nc1ccc2ncsc2c1 | -16.7% (active) | 53.4
CNC(=O)CN1C(=O)NC(c2ccccc2)(c2ccccc2)C1=O | -6.2% (inactive) | –
O=C(COc1ccc(/C=N/NC(=O)c2ccc(O)cc2)cc1)Nc1ccc([N+](=O)[O-])cc1 | 94.5% (active) | 77.2
O=C(Nc1ccc(Br)cc1F)C1CC(=O)N(C2CCCCC2)C1 (configuration not stated) | -1% (inactive) | –
O=C1CCNCCN1[C@H](CO)Cc1ccccc1 | -8.7% (inactive) | –
COc1cccc(NC(=O)CSc2nnc(Cc3ccc(OC)c(OC)c3)o2)c1 | 14.4% (inactive) | –
COc1ccc(C(C)=O)cc1CSc1nc2nc(C)cc(C)n2n1 | -7.3% (inactive) | –
C[N+]1(CCNC(=O)/C=N/O)CCCCC1 | 63.4% (active) | –
CCCCOC(=O)c1[nH]c(C)c(C(=O)OC)c1C | -3.8% (inactive) | –
O=C(N/N=C/c1ccc([N+](=O)[O-])o1)c1cccc(S(=O)(=O)N2CCOCC2)c1 | -5% (inactive) | 12.9
O=C(N/N=C/c1ccc(OCc2ccccc2)cc1)c1ccc(O)cc1 | -15.7% (inactive) | –
c1ccc(C2=Nc3cccc4cccc(c34)N2)cc1 | 11.1% (inactive) | –

Structure (SMILES) | inhibition (at 35 µM) | inhibition (confirmation repeats, at 20 µM) [%]
Cc1cccc2[nH]c(CN(C)C(=O)C3CCC(=O)N(CCc4ccccc4)C3)nc12 (configuration not stated) | -4.2% (inactive) | –
CC1(c2ccc3ccccc3c2)NC(=O)N(CC(N)=O)C1=O (configuration not stated) | -4.5% (inactive) | –
CCOC(=O)c1sc2nc(CSc3ccccc3)[nH]c(=O)c2c1C | 9.6% (inactive) | –
COCCCNS(=O)(=O)c1cccc(S(=O)(=O)c2cccc(S(=O)(=O)NCCCOC)c2)c1 | -6.2% (inactive) | –
Cc1cc(C)n(CCC(=O)N2CCN(S(=O)(=O)c3ccc(C)c(C)c3)CC2)n1 | -7.6% (inactive) | –
CCCCOC(=O)Cn1c(=O)n(CC(=O)OCCCC)c2cc(C)ccc21 | -8.1% (inactive) | –
CCc1nnc(NC(=O)c2nc3nccc(C)n3n2)s1 | -2.3% (inactive) | –
COc1ccccc1N(CC(=O)NC1CCCC1)C(=O)C1(C)CC(=O)N=C2C=CC(C)=CN21 (configuration not stated) | 4.1% (inactive) | –
CC(C)(C)C(=O)CN1C2=NCCN2c2ccccc21 | -8.1% (inactive) | –
O=C1CN(C(=O)c2cc(F)cc(F)c2)c2ccccc2N1 | -2.2% (inactive) | –
CN1CCc2c(sc3c2c(NCc2ccco2)nc2nnnn23)C1 | 94.1% (active) | –
CC(=O)NS(=O)(=O)c1ccccc1 | 8.1% (inactive) | –
Cc1nc2nc(SCC(=O)NCc3ccco3)nn2c(C)c1Cc1ccccc1 | 10.6% (inactive) | –
S=C(NCc1cccs1)Nc1ccc(Cl)cc1 | -4.3% (inactive) | –
COc1ccc(-c2ocnc2C(=O)Nc2ccc3c(c2)CCC3)cc1 | 5.3% (inactive) | –
COc1ccc(C(CNC(=O)COc2ccc([N+](=O)[O-])cc2)N2CCCCC2)cc1 (configuration not stated) | 1% (inactive) | –
COCc1cc(C)n(CC(=O)NCC2CCCO2)c(=O)c1C#N (configuration not stated) | -1.9% (inactive) | –
Cn1ncc(Br)c1C(=O)NC1CCCC1 | 2.8% (inactive) | –
CCCCCCc1cc2cc(-c3nnc(-c4ccccc4)o3)c(=O)oc2cc1O | 102% (active) | –
Cc1ccc(S(=O)(=O)N2CC(C)N(S(C)(=O)=O)C2)cc1 (configuration not stated) | 2% (inactive) | –
CCc1nnc(NC(=O)/C=C/c2ccc(C)o2)s1 | 4.4% (active) | 56.5
Cc1ccc(Cc2cnc(N)s2)o1 | 47.2% (active) | 56.6
Cc1ccc2[nH]c3c(c2c1)CN(C(=O)CN1CCN(c2ccccc2)CC1)CC3 | 90.5% (active) | –

Structure (SMILES) | inhibition (at 35 µM) | inhibition (confirmation repeats, at 20 µM) [%]
Cc1ccc(NC(=O)CCN2C(=O)c3ccccc3C2=O)cc1C | -7.2% (inactive) | –
Cc1ccc(S(=O)(=O)N(CC(O)CN2CCCCC2)c2cccc([N+](=O)[O-])c2)cc1 (configuration not stated) | -2.5% (inactive) | –
O=C(CCCN1CCc2[nH]c3ccc(F)cc3c2C1)c1ccc(F)cc1 | -1.4% (inactive) | –
CCOc1ccc(Br)cc1S(=O)(=O)N1CCC(C(=O)O)CC1 | -2.2% (inactive) | –
COc1ccc(Nc2ccc([N+](=O)[O-])cn2)cn1 | 39.7% (active) | 54
COC(=O)c1cc(NS(=O)(=O)c2ccc3c(c2)c(=O)n(C)c(=O)n3C)cc(C(=O)OC)c1 | 3.8% (inactive) | –
Nc1nnn(CC(=O)N/N=C/c2ccc(O)cc2)n1 | 15.3% (inactive) | –
COc1cc(NC(=O)C2=C(C)OCCS2)c(Cl)cc1C(=O)NCCN1CCN(C)CC1 | -8% (inactive) | –
CC(C)c1ccc(Cc2nnc(NCCCO)[nH]c2=O)cc1 | 3.4% (inactive) | –
Cc1ccc(-n2ncc3c2CCCC3NC(=O)c2cnccn2)cc1C (configuration not stated) | 5.7% (inactive) | –
COC(=O)c1cccc(N(C(=O)CNC(=O)c2cccs2)C(C(=O)NCC2CCCO2)c2ccc(OC)c(OC)c2)c1 (configuration not stated) | 1% (inactive) | –
CNC(=S)N1CCC(NC(=O)C(Cc2ccc(F)cc2)NC(C)=O)CC1 (configuration not stated) | 63.2% (active) | –
COC(=O)/C=C\C(=O)Nc1cccc([N+](=O)[O-])c1 | 9.4% (inactive) | –
O=C(Cc1ccccc1F)NC1CCSc2ccccc21 (configuration not stated) | 0.4% (inactive) | –
CCOC(=O)/C=c1\s/c(=C\c2ccccc2OC)c(=O)n1CC(=O)N1CCOCC1 | 7.9% (inactive) | –
Cc1ccc(CCC(=O)Nc2ncc(Cc3cc(Cl)ccc3Cl)s2)o1 | 29.5% (inactive) | –
CCN(CC)c1ccc(/C=N/Nc2nc(C)cc(C)n2)c(O)c1 | 16.6% (active) | 67.4
CCOC(=O)c1c(C)[nH]c(C2=NNC(=NC(C)COC)SC2)c1C (configuration not stated) | 50.4% (active) | 104
O=C(C[n+]1ccccc1)N/N=C/c1ccc(O)cc1 | -10% (inactive) | –
O=C(NC(Cc1ccc(O)cc1)C(=O)O)/C(=C/c1ccccc1)NC(=O)c1ccccc1 (configuration not stated) | 2.8% (inactive) | –
CSc1nnc(SCc2nc3sc(C(=O)O)c(C)c3c(=O)[nH]2)s1 | 52.9% (active) | –
COc1ccc(C(O)(C2CCCCC2)C(CN2CCCC2)c2ccccc2)cc1 (configuration not stated) | 12.9% (inactive) | –
